The source of these data is PubChem BioAssay.

“And” between values parts separate entries of the source, which are not always exact repeats. Equal values may be shown once. The source made the active and inactive calls. Unless noted, no stated cut-off is given here; in the data, active means parasite load remaining mostly below about 12% (no sharp cut-off); inactive means mostly above about 10%.

Test system in the first test: not listed separately
The experiment in a line: hESC survival regulators, cell-based (AID 493140; call rule not given here;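 further: cells exposed to compounds for four days before counting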). The settings on record: human embryonic stem cell survival screen; stronger effect = higher value.
Turning to `CC12CC3CC(C)(C1)CC(N)(C3)C2`, the survival is 11.7 (inactive).

Turning to `CC1=NS(=O)(=O)c2cc(Cl)ccc2N1`, the survival is 11.5 (inactive).

On to `CC1COc2c(N3CCN(C)CC3)c(F)cc3c(=O)c(C(=O)O)cn1c23` (stereo unspecified), for which the survival is 10.6 (inactive).

As to `O=C(C1CCCCC1)N1CC(=O)N2CCc3ccccc3C2C1` (stereo unspecified), the survival was 12.2 (inactive).

Take `CCc1cc(C(N)=S)ccn1`: the survival was 9.25 (inactive).

With `CC1=C(/C=C/C(C)=C/C=C/C(C)=C/C(=O)O)C(C)(C)CCC1`, the survival was 12.6 (inactive) and 136 (inactive).

With `CCCCNc1cc(C(=O)O)cc(S(N)(=O)=O)c1Oc1ccccc1`, the survival is 12.6 (inactive).

As to `O=C1c2c(O)ccc(O)c2C(=O)c2c(NCCNCCO)ccc(NCCNCCO)c21`, the survival was 0.583 (inactive).

As for `O=C(O)c1cc(=O)c2c(OCC(O)COc3cccc4oc(C(=O)O)cc(=O)c34)cccc2o1`, the survival was 1.67 (inactive).

For the molecule `CC(C)C(=O)Nc1ccc([N+](=O)[O-])c(C(F)(F)F)c1`, the survival was 18.4 (inactive).

Consider `CC(COc1ccccc1)N(CCCl)Cc1ccccc1` (stereo unspecified), for which the survival was 5.08 (inactive).

`NS(=O)(=O)c1cc2c(cc1Cl)NCNS2(=O)=O`: the survival was 7.5 (inactive).

On to `CCOC(=O)C1=C(C)NC(C)=C(C(=O)OC)C1c1cccc([N+](=O)[O-])c1` (stereo unspecified), for which the survival is 5.33 (inactive).

For the molecule `NNCCc1ccccc1`, the survival is 9.5 (inactive).

For the molecule `N[C@@H]1CONC1=O`, the survival was 4.33 (inactive).

On to `CCN(Cc1ccncc1)C(=O)C(CO)c1ccccc1` (stereo unspecified), for which the survival was 16.4 (inactive).

`CCCc1cc(=O)[nH]c(=S)[nH]1`: the survival was 31.3 (inactive).

Turning to `O=C(O)c1cccnc1`, the survival was 4 (inactive).

On to `CC(C[N+](C)(C)C)OC(N)=O` (stereo unspecified), for which the survival was 18.5 (inactive).

As for `COc1ccc(Cl)cc1C(=O)NCCc1ccc(S(=O)(=O)NC(=O)NC2CCCCC2)cc1`, the survival is 5.42 (inactive).

As for `COCCOC(=O)C1=C(C)NC(C)=C(C(=O)OC(C)C)C1c1cccc([N+](=O)[O-])c1` (stereo unspecified), the survival is 3 (inactive).

On to `NNC(=O)c1ccncc1`, for which the survival was 30.9 (inactive).

Test system in another test: not listed separately
The experiment in a line: liver-stage malaria parasite growth inhibition, primary screen, cell-based, HepG2, luciferase luminescence, HepG2 viability (AID 624349).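 Further: 100% = mean of DMSO negative control wells on the same plate.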 The following applies: P. berghei liver stage in HepG2, luciferase luminescence, concentration not given here; parasite load remaining: stronger effect = lower value; viability: measured here: HepG2 viability without parasites.
In the case of `S=c1nc[nH]c2nc[nH]c12`, the parasite load remaining is 27.1% (inactive) and 38.1% (inactive) and 20.6% (inactive); the viability – broadly, a read-out of living cells in per cent, often relative to untreated cells – was 73.4% and 55.1% and 57.4%.

For the molecule `Oc1c(Cl)cc(Cl)c2cccnc12`, the parasite load remaining was -2.47% (inactive) and 0.685% (inactive); the viability was 56.8% and 69.6%.

Take `NCCc1ccc(O)c(O)c1`: the parasite load remaining is 36.4% (inactive) and 34.7% (inactive) and 21% (inactive); the viability was 120% and 74.1% and 206%.

Take `O=c1[nH]cnc2[nH]ncc12`: the viability is 90.8% and 70.7% and 94.2%; the parasite load remaining is 54% (inactive) and 101% (inactive) and 124% (inactive).

Consider `CC(=O)CC(c1ccccc1)c1c(O)c2ccccc2oc1=O` (stereo unspecified), for which the viability is 95.3% and 65.5% and 98.1%; the parasite load remaining was 43.1% (inactive) and 79.3% (inactive) and 42.7% (inactive).

`CS(=O)(=O)OCCCCOS(C)(=O)=O`: the parasite load remaining is 46.8% (inactive) and 102% (inactive) and 58% (inactive); the viability was 95.5% and 78.8% and 98.1%.

Turning to `COc1ccccc1OCCNCC(O)COc1cccc2[nH]c3ccccc3c12` (stereo unspecified), the parasite load remaining was 91.3% (inactive) and 56.7% (inactive) and 56.6% (inactive).

In the case of `O=C(O)CCCc1ccccc1`, the parasite load remaining is 61.6% (inactive) and 72.5% (inactive); the viability was 96.6% and 102%.

Turning to `CC1(C)O[C@@H]2[C@@H](CO[C@@]3(COS(N)(=O)=O)OC(C)(C)O[C@@H]23)O1`, the viability is 90.1% and 108% and 69.4%; the parasite load remaining was 169% (inactive) and 59.3% (inactive) and 91.8% (inactive).

For the next test, the system named is Hepatitis C virus NS3 helicase. The test is described as follows: HCV NS3 helicase inhibitors, primary screen, biochemical, fluorescence polarization, LOPAC1280 library (AID 687035; in the data active means inhibition above about 37%). The settings on record: Purified HCV NS3 helicase, Cy5-dT15 ssDNA binding fluorescence polarization; stronger effect = higher value; concentration not given here.
For `CC12CC3CC(C)(C1)CC(N)(C3)C2`, the inhibition (as a rule, the change of the read-out against control, counted positive when it falls) is -2% (inactive).

In the case of `CC1=NS(=O)(=O)c2cc(Cl)ccc2N1`, the inhibition is -1% (inactive).

On to `NCCc1ccc(O)c(O)c1`, for which the inhibition was -4% (inactive).

Consider `CN=C(NC#N)NCCSCc1nc[nH]c1C`, for which the inhibition was 0% (inactive).

Turning to `CC1COc2c(N3CCN(C)CC3)c(F)cc3c(=O)c(C(=O)O)cn1c23` (stereo unspecified), the inhibition was -6% (inactive).

With `O=C(C1CCCCC1)N1CC(=O)N2CCc3ccccc3C2C1` (stereo unspecified), the inhibition was -3% (inactive).

As to `CC1=C(/C=C/C(C)=C/C=C/C(C)=C/C(=O)O)C(C)(C)CCC1`, the inhibition is -1% (inactive).

With `CCCCNc1cc(C(=O)O)cc(S(N)(=O)=O)c1Oc1ccccc1`, the inhibition is -3% (inactive).

In the case of `O=c1[nH]cnc2[nH]ncc12`, the inhibition is -4% (inactive).

Regarding `O=C1c2c(O)ccc(O)c2C(=O)c2c(NCCNCCO)ccc(NCCNCCO)c21`, the inhibition is 119% (active).

Regarding `CC(C)C(=O)Nc1ccc([N+](=O)[O-])c(C(F)(F)F)c1`, the inhibition is -1% (inactive).

As for `CC(COc1ccccc1)N(CCCl)Cc1ccccc1` (stereo unspecified), the inhibition is -1% (inactive).

As to `NS(=O)(=O)c1cc2c(cc1Cl)NCNS2(=O)=O`, the inhibition is -1% (inactive).

In the case of `CCOC(=O)C1=C(C)NC(C)=C(C(=O)OC)C1c1cccc([N+](=O)[O-])c1` (stereo unspecified), the inhibition is -2% (inactive).

Take `COc1ccccc1OCCNCC(O)COc1cccc2[nH]c3ccccc3c12` (stereo unspecified): the inhibition is -2% (inactive).

With `NNCCc1ccccc1`, the inhibition was -1% (inactive).

For the molecule `CC(C)Cc1ccc(C(C)C(=O)O)cc1` (stereo unspecified), the inhibition was -2% (inactive).

For the molecule `N[C@@H]1CONC1=O`, the inhibition was -2% (inactive).

Turning to `CCN(Cc1ccncc1)C(=O)C(CO)c1ccccc1` (stereo unspecified), the inhibition was -6% (inactive).

`CC(C[N+](C)(C)C)OC(N)=O` (stereo unspecified): the inhibition was -2% (inactive).

Consider `COc1ccc(Cl)cc1C(=O)NCCc1ccc(S(=O)(=O)NC(=O)NC2CCCCC2)cc1`, for which the inhibition was 1% (inactive).

For `COCCOC(=O)C1=C(C)NC(C)=C(C(=O)OC(C)C)C1c1cccc([N+](=O)[O-])c1` (stereo unspecified), the inhibition was -4% (inactive).
